Measurements taken from PubChem BioAssay (NCI).
About 79,000 compounds went through this panel and 15% of them were active in at least one assay; those are over-represented in the sample as a whole. A number with no mark means an inactive call. Active and inactive are the calls of the source. Rule as the data show it: active = growth inhibition above about 70%; inactive = the rest.

How the values were obtained:
[1] = NCI Yeast Anticancer Drug Screen. Data for the rad50 strain (AID 155);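 also: 0% = growth of vehicle-only cultures of the same strain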; conditions: S. cerevisiae rad50 strain growth inhibition, hits give high values
Outline: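 Cells are treated with compound, grown, and their growth is then scored against vehicle-only cultures of the same repair-deficient yeast strain.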

[2] = NCI Yeast Anticancer Drug Screen. Data for the mec2-1 strain (AID 157); conditions: S. cerevisiae mec2-1 strain, hits give high values
Outline: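 mec2-1 yeast strain, carrying an alteration in DNA damage repair or cell cycle control, was exposed to compounds; growth inhibition was measured relative to vehicle-treated controls.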

[3] = NCI Yeast Anticancer Drug Screen. Data for the sgs1 mgt1 strain (AID 161);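 also: 0% = growth of cultures given vehicle only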; conditions: S. cerevisiae sgs1 mgt1 strain, hits give high values
Outline: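 Compounds are added to genetically altered yeast, and growth is compared with cultures given vehicle alone to give percent inhibition.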

[4] = NCI Yeast Anticancer Drug Screen. Data for the cln2 rad14 strain (AID 165);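 also: 0% = growth equal to vehicle treated cultures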; conditions: S. cerevisiae cln2 rad14 strain, hits give high values
Outline: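 Yeast carrying cln2 and rad14 alterations (cell cycle control and DNA damage repair) were exposed to compounds. Growth inhibition was measured against vehicle-treated controls.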

[5] = NCI Yeast Anticancer Drug Screen. Data for the bub3 strain (AID 167); conditions: S. cerevisiae bub3 mutant strain, hits give high values
Outline: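 Part of a panel of yeast mutants defective in DNA damage repair or cell cycle regulation. Each strain is grown with compound, and inhibition is calculated relative to solvent-treated cultures.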

[6] = NCI Yeast Anticancer Drug Screen. Data for the mlh1 rad18 strain (AID 175); conditions: S. cerevisiae mlh1 rad18 strain growth inhibition, hits give high values
Outline: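 Growth inhibition of the yeast strain was measured after compound exposure and expressed relative to vehicle-treated controls. The strain carries defined defects in DNA damage repair.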

[7] = at 5.0 µM (retest, dose inferred, filed as 0.5)
[8] = at 50.0 µM (retest, dose inferred, filed as 5.0)

## CC(C)(C)c1cc(C(O)(C(F)(F)F)C(F)(F)F)c(S)c(C(O)(C(F)(F)F)C(F)(F)F)c1
[1]; [7]
  growth inhibition: 8%
[1]; [8]
  growth inhibition: 98% (active)
[1]; at 50.0 µM
  growth inhibition: 98.8% (active)
[2]; [7]
  growth inhibition: -6%
[2]; [8]
  growth inhibition: 99% (active)
[2]; at 50.0 µM
  growth inhibition: 99.3% (active)
[3]; [7]
  growth inhibition: 9%
[3]; [8]
  growth inhibition: 98% (active)
[3]; at 50.0 µM
  growth inhibition: 98.8% (active)
[4]; [7]
  growth inhibition: 16%
[4]; [8]
  growth inhibition: 98% (active)
[4]; at 50.0 µM
  growth inhibition: 99% (active)
[5]; [7]
  growth inhibition: 7%
[5]; [8]
  growth inhibition: 97% (active)
[5]; at 50.0 µM
  growth inhibition: 99% (active)
[6]; [7]
  growth inhibition: 4%
[6]; [8]
  growth inhibition: 95% (active)
[6]; at 50.0 µM
  growth inhibition: 99% (active)

## CCC[CH2][Sn]([CH2]CCC)([O]C(=O)c1c(F)cccc1F)[O]C(=O)c1c(F)cccc1F
[1]; [7]
  growth inhibition: 80% (active)
[1]; [8]
  growth inhibition: 80% (active)
[1]; at 50.0 µM
  growth inhibition: 88.8% (active)
[2]; [7]
  growth inhibition: 66%
[2]; [8]
  growth inhibition: 66%
[2]; at 50.0 µM
  growth inhibition: 89.7% (active)
[3]; [7]
  growth inhibition: 80% (active)
[3]; [8]
  growth inhibition: 80% (active)
[3]; at 50.0 µM
  growth inhibition: 87.3% (active)
[4]; [7]
  growth inhibition: 70% (active)
[4]; [8]
  growth inhibition: 70% (active)
[4]; at 50.0 µM
  growth inhibition: 86.9% (active)
[5]; [7]
  growth inhibition: 72% (active)
[5]; [8]
  growth inhibition: 72% (active)
[5]; at 50.0 µM
  growth inhibition: 83.6% (active)
[6]; [7]
  growth inhibition: 73% (active)
[6]; [8]
  growth inhibition: 73% (active)
[6]; at 50.0 µM
  growth inhibition: 84% (active)

## CC(=O)OC1(c2ccccc2)N=C(c2ccccc2)N=C1c1ccccc1 (stereo not given)
[1]; [7]
  growth inhibition: 13%
[1]; [8]
  growth inhibition: 28%
[1]; at 50.0 µM
  growth inhibition: 28.9%
[2]; [7]
  growth inhibition: 4%
[2]; [8]
  growth inhibition: 13%
[2]; at 50.0 µM
  growth inhibition: 19.1%
[3]; [7]
  growth inhibition: 6%
[3]; [8]
  growth inhibition: 37%
[3]; at 50.0 µM
  growth inhibition: 65.8%
[4]; [7]
  growth inhibition: 13%
[4]; [8]
  growth inhibition: 28%
[4]; at 50.0 µM
  growth inhibition: 38.3%
[5]; [7]
  growth inhibition: 13%
[5]; [8]
  growth inhibition: 24%
[5]; at 50.0 µM
  growth inhibition: 41.9%
[6]; [7]
  growth inhibition: 3%
[6]; [8]
  growth inhibition: 39%
[6]; at 50.0 µM
  growth inhibition: 70.1% (active)

## COC(=O)c1nc2ccc([N+](=O)[O-])cc2n1O
[1]; [7]
  growth inhibition: -154%
[1]; [8]
  growth inhibition: -155%
[1]; at 50.0 µM
  growth inhibition: 2.25%
[2]; [7]
  growth inhibition: -54%
[2]; [8]
  growth inhibition: -59%
[2]; at 50.0 µM
  growth inhibition: 19.8%
[3]; [7]
  growth inhibition: -60%
[3]; [8]
  growth inhibition: -70%
[3]; at 50.0 µM
  growth inhibition: 2.95%
[4]; [7]
  growth inhibition: -53%
[4]; [8]
  growth inhibition: -60%
[4]; at 50.0 µM
  growth inhibition: 36%
[5]; [7]
  growth inhibition: -68%
[5]; [8]
  growth inhibition: -80%
[5]; at 50.0 µM
  growth inhibition: 4.8%
[6]; [7]
  growth inhibition: -116%
[6]; [8]
  growth inhibition: -111%
[6]; at 50.0 µM
  growth inhibition: 4.3%

## N#Cc1snc2sc(=O)sc12
[1]; [7]
  growth inhibition: 99% (active)
[1]; [8]
  growth inhibition: 100% (active)
[1]; at 50.0 µM
  growth inhibition: 99.5% (active)
[2]; [7]
  growth inhibition: 100% (active)
[2]; [8]
  growth inhibition: 99% (active)
[2]; at 50.0 µM
  growth inhibition: 99.7% (active)
[3]; [7]
  growth inhibition: 100% (active)
[3]; [8]
  growth inhibition: 100% (active)
[3]; at 50.0 µM
  growth inhibition: 99.5% (active)
[4]; [7]
  growth inhibition: 99% (active)
[4]; [8]
  growth inhibition: 100% (active)
[4]; at 50.0 µM
  growth inhibition: 99.2% (active)
[5]; [7]
  growth inhibition: 100% (active)
[5]; [8]
  growth inhibition: 99% (active)
[5]; at 50.0 µM
  growth inhibition: 99.2% (active)
[6]; [7]
  growth inhibition: 100% (active)
[6]; [8]
  growth inhibition: 99% (active)
[6]; at 50.0 µM
  growth inhibition: 99.5% (active)

## CC(C)(CN1CCCCC1)C(=O)CC(SCCS(=O)(=O)O)c1ccc(Cl)cc1 (stereo not given)
[1]; [7]
  growth inhibition: 16%
[1]; [8]
  growth inhibition: 88% (active)
[1]; at 50.0 µM
  growth inhibition: 19.2%
[2]; [7]
  growth inhibition: -4%
[2]; [8]
  growth inhibition: 91% (active)
[2]; at 50.0 µM
  growth inhibition: 3.7%
[3]; [7]
  growth inhibition: -9%
[3]; [8]
  growth inhibition: 85% (active)
[3]; at 50.0 µM
  growth inhibition: 39.1%
[4]; [7]
  growth inhibition: -1%
[4]; [8]
  growth inhibition: 91% (active)
[4]; at 50.0 µM
  growth inhibition: 55.7%
[5]; [7]
  growth inhibition: -13%
[5]; [8]
  growth inhibition: 97% (active)
[5]; at 50.0 µM
  growth inhibition: 25.6%
[6]; [7]
  growth inhibition: 1%
[6]; [8]
  growth inhibition: 89% (active)
[6]; at 50.0 µM
  growth inhibition: 11.1%

## Cc1c(C#N)c(N)nc2c(C(N)=O)nsc12
[1]; [7]
  growth inhibition: -2%
[1]; [8]
  growth inhibition: -13%
[1]; at 50.0 µM
  growth inhibition: 13.2%
[2]; [7]
  growth inhibition: -2%
[2]; [8]
  growth inhibition: -8%
[2]; at 50.0 µM
  growth inhibition: 8.75%
[3]; [7]
  growth inhibition: -3%
[3]; [8]
  growth inhibition: -9%
[3]; at 50.0 µM
  growth inhibition: 10.7%
[4]; [7]
  growth inhibition: -2%
[4]; [8]
  growth inhibition: -18%
[4]; at 50.0 µM
  growth inhibition: 53.6%
[5]; [7]
  growth inhibition: 9%
[5]; [8]
  growth inhibition: 16%
[5]; at 50.0 µM
  growth inhibition: -8.4%
[6]; [7]
  growth inhibition: -1%
[6]; [8]
  growth inhibition: -11%
[6]; at 50.0 µM
  growth inhibition: 26.2%

## NC(=Nc1cc2ccccc2c2ccccc12)/N=C(/N)Nc1cc2ccccc2c2ccccc12
[1]; [7]
  growth inhibition: 99% (active)
[1]; [8]
  growth inhibition: 97% (active)
[1]; at 50.0 µM
  growth inhibition: 60.6%
[2]; [7]
  growth inhibition: 100% (active)
[2]; [8]
  growth inhibition: 99% (active)
[2]; at 50.0 µM
  growth inhibition: 56.2%
[3]; [7]
  growth inhibition: 99% (active)
[3]; [8]
  growth inhibition: 98% (active)
[3]; at 50.0 µM
  growth inhibition: 51.1%
[4]; [7]
  growth inhibition: 99% (active)
[4]; [8]
  growth inhibition: 98% (active)
[4]; at 50.0 µM
  growth inhibition: 50.8%
[5]; [7]
  growth inhibition: 99% (active)
[5]; [8]
  growth inhibition: 98% (active)
[5]; at 50.0 µM
  growth inhibition: 60%
[6]; [7]
  growth inhibition: 99% (active)
[6]; [8]
  growth inhibition: 98% (active)
[6]; at 50.0 µM
  growth inhibition: 51.7%

## CC(=O)OC12CC(C(F)(F)F)(C(F)(F)F)OC1(OC(C)=O)CC(C(F)(F)F)(C(F)(F)F)O2 (stereo not given)
[1]; [7]
  growth inhibition: 1%
[1]; [8]
  growth inhibition: 15%
[1]; at 50.0 µM
  growth inhibition: 49.5%
[2]; [7]
  growth inhibition: -8%
[2]; [8]
  growth inhibition: 48%
[2]; at 50.0 µM
  growth inhibition: 29.8%
[3]; [7]
  growth inhibition: 4%
[3]; [8]
  growth inhibition: 66%
[3]; at 50.0 µM
  growth inhibition: 50.2%
[4]; [7]
  growth inhibition: 18%
[4]; [8]
  growth inhibition: 56%
[4]; at 50.0 µM
  growth inhibition: 71% (active)
[5]; [7]
  growth inhibition: 7%
[5]; [8]
  growth inhibition: 28%
[5]; at 50.0 µM
  growth inhibition: 67.1%
[6]; [7]
  growth inhibition: -4%
[6]; [8]
  growth inhibition: 66%
[6]; at 50.0 µM
  growth inhibition: 86.3% (active)

## COC1C=COC2(C)Oc3c(C)c(O)c4c(O)c(c(C5SCCS5)c(O)c4c3C2=O)NC(=O)/C(C)=C\C=CC(C)C(O)C(C)C(O)C(C)C(OC(C)=O)C1C (stereo not given)
[1]; [7]
  growth inhibition: -3%
[1]; [8]
  growth inhibition: 96% (active)
[1]; at 50.0 µM
  growth inhibition: 94.7% (active)
[2]; [7]
  growth inhibition: 1%
[2]; [8]
  growth inhibition: 97% (active)
[2]; at 50.0 µM
  growth inhibition: 96.9% (active)
[3]; [7]
  growth inhibition: -5%
[3]; [8]
  growth inhibition: 34%
[3]; at 50.0 µM
  growth inhibition: 41.5%
[4]; [7]
  growth inhibition: 14%
[4]; [8]
  growth inhibition: 97% (active)
[4]; at 50.0 µM
  growth inhibition: 95% (active)
[5]; [7]
  growth inhibition: 2%
[5]; [8]
  growth inhibition: 99% (active)
[5]; at 50.0 µM
  growth inhibition: 95.8% (active)
[6]; [7]
  growth inhibition: 4%
[6]; [8]
  growth inhibition: 97% (active)
[6]; at 50.0 µM
  growth inhibition: 95.4% (active)
